Shown are actives, neighbours in structure and some others; about 2% of the full set was active somewhere.
Granule exo inh: LAMP-1 surface exposure blockers, TALL-104 cells – cell-based, flow cytometry, MLPCN library, primary screen. TALL-104 LAMP-1 surface exposure; cells stimulated with thapsigargin and PMA. inhibition, % at 10 µM. hit rate 0.66% among 360,000. AID 651702, 2012;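 active means inhibition above about 55%, limit read from the data; inconclusive means no clear call, values can overlap the other calls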
ABCB6 inh MLPCN: ABCB6 transporter inhibitors, primary screen, K562-ABCB6 cells, flow cytometry, MLPCN library. K562-ABCB6 porphyrin accumulation, 1 h; active compounds read low. ATP-binding cassette sub-family B member 6 (Homo sapiens), Q9NP58. hit rate 0.19% among 360,000. fluorescence ratio to DMSO, % at 10 µM. AID 602162, 2011;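 active means fluorescence ratio to DMSO below 75%, the collection mean minus 3 SD; inconclusive means too few cells collected in the well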;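 further: signal is porphyrin accumulated inside mitochondria; 100% equals median channel fluorescence of DMSO control wells; lower ratio means ABCB6 inhibition with less porphyrin fluorescence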
NR1D1 modulator: modulators of Rev-erb alpha DNA binding, primary screen, biochemical, FITC-DNA, fluorescence polarization, uHTS. Nuclear receptor subfamily 1 group D member 1 (Homo sapiens), P20393. Rev-erbα–FITC-DNA binding, 90 min. activity, % at 10 µM. hit rate 0.79% among 370,000. AID 1259318, 2017;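 active means activity above about 14%, limit read from the data; passing the limit was not always enough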;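 further: 0% = DMSO wells with 35 nM protein and 100% = DMSO wells with 750 nM protein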
Target sequence (P20393 whole entry, looked up): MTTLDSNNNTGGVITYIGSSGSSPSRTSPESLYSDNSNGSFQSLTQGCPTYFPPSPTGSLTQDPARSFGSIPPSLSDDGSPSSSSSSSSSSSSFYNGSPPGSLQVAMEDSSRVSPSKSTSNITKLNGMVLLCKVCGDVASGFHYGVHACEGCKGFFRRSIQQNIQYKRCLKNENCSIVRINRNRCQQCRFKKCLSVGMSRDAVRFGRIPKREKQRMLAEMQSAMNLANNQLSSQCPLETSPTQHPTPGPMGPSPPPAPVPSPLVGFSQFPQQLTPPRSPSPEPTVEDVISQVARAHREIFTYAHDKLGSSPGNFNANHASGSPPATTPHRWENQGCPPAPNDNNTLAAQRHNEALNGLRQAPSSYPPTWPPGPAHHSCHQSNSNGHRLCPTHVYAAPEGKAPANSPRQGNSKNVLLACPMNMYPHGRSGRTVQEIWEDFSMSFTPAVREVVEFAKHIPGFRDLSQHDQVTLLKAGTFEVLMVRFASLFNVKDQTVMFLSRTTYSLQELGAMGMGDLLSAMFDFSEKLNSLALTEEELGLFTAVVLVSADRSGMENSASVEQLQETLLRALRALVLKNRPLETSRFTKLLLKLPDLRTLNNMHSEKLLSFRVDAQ
VLA-4 inh: inhibition in human VLA-4 binding assay, primary screen, VLA-4 allosteric modulator project, MLPCN library, flow cytometry, VLA-4 expressing cells; ligand binding flow cytometry; inhibition, % (about 7 µM as worked out from the volumes in the protocol); AID 2557, 2010; Integrin alpha-4 (Homo sapiens), P13612; hit rate 0.2% among 330,000; in the data active means inhibition above about 50%
PG9 Ab binder: binders of HIV-1 gp120 antibody PG9, primary screen, biochemical, TR-FRET; TR-FRET gp120-PG9 antibody binding; inhibition, % at 6.7 µM; hit rate 0.43% among 360,000; AID 624416, 2012; in the data active means inhibition above about 8.5%
Rev-erbA confirm: modulators of Rev-erb alpha DNA binding, confirmation, biochemical, FITC-DNA, fluorescence polarization, single point. AID 1259319, 2017. hit rate 61% among 3,000. 90 min. activation, % at 25 µM. shares compounds with NR1D1 modulator;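 active means activation at or above a set limit, or at least 3 SD above the negative control mean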;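 further: 0% = 35 nM protein with DMSO and 100% = 750 nM protein high control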
RORg DNA counter: modulation of RORgamma DNA binding, dose response, counter-screen for Rev-erb alpha modulator project, biochemical, fluorescence polarization, FITC-DNA; IC50, µM; shares compounds with NR1D1 modulator; purified RORgamma protein-FITC-DNA binding; hit rate 8% among 910;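 active means Compounds whose fitted half-maximal concentration for disrupting protein-DNA binding is below 10 micromolar; the record names Rev-erb in its text, so the target is in doubt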
Active calls of the source: *; i = inactive; ? = inconclusive; . = no result shown.

SMILES	Granule exo inh	ABCB6 inh MLPCN	NR1D1 modulator	VLA-4 inh	PG9 Ab binder	Rev-erbA confirm	others
C(=Cc1c[nH]c2ccccc12)c1nccc2ccccc12	1	475	25*	.	-2	23*
N#Cc1cc2cc3c(cc2nc1SCC(=O)N1CCOCC1)OCCO3	-4	88	17*	0	0	7
C[C@H](O)[C@@H]1CN2CCc3c([nH]c4c(-c5ccc6c(c5)OCO6)cccc34)[C@@H]2C[C@@H]1N(C)C(=O)c1ccco1	.	.	9	.	.	.
COc1ccc2nc(C)cc(SCC(=O)Nc3c(C)cc(C)cc3C)c2c1	-5	92	412*	-8	-1	19*
O=C(NCc1ccc(F)cc1)c1cc(-c2ccccn2)nc2ccc(S(=O)(=O)N3CCOCC3)cc12	4	89	18*	.	0	19*
Cn1c(SCC(=O)c2ccc3c(c2)Cc2ccccc2-3)nnc1-c1ccccc1	-2	95	62*	16	2	47*	RORg DNA counter=7.5*
CCCCCN(C(=O)CCC(=O)OCc1ccccc1C)c1c(N)n(CCCC)c(=O)[nH]c1=O	1	97	-5	0	0	.
CCN(CC)c1ccc(/C=C(/C#N)C(=O)NCc2ccccc2)o1	1	106	25*	1	-14	6
C=CCn1c(=S)[nH]c2ccc(Br)cc2c1=O	5	95	1	9	-1	.
COC(=O)[C@]12C[C@H](CC(=O)NCc3ccc(OC)c(OC)c3)C(=O)N(Cc3ccccc3)C1=C[C@H](C1CCCC1)O[C@@H]2C	.	.	-10	.	-2	.
O=C(NC1CCCC1)N1CCC(c2nc3ccc(Cl)cc3[nH]2)CC1	.	.	-2	.	.	.
C[N+]1=C(N)N[C@@]2(C=C3CCCCC3n3c(=O)n(-c4ccccc4)c(=O)n32)C1 (some centres not stated)	.	.	-5	.	.	.
CCC(C)(C)c1ccc(OCCCC[n+]2ccc(C)cc2)c(C(C)(C)CC)c1	.	.	34*	4	0	36*	RORg DNA counter=>40
COC(=O)c1ccc(COc2cc(C)ccc2C)o1	1	91	-1	1	0	.
Cc1cc(OCC(=O)N2CCN(c3cccc(Cl)c3)CC2)c2c(C)c(C)c(=O)oc2c1	10	102	14	-7	-1	.
O=C1c2ccccc2NC(c2ccc(-c3ccccc3F)o2)N1O (configuration not stated)	5	97	24*	0	-1	21*
CCCCC1=CC2=C(c3ccco3)C(=O)C(C)(OC(=O)c3ccc(OC)cc3)C(=O)C2=CN1CCOC (configuration not stated)	-8	98	-4	5	1	.
Cc1ccc(NCC(=O)c2ccc([N+](=O)[O-])cc2)cc1	0	178	.	3	.	.
COc1cccc(C(=O)c2cc3cc(Cl)ccc3[nH]2)c1	-8	102	20*	-2	1	11
Nc1[nH]c(C(=O)c2ccccc2)c(-c2ccccc2Cl)c1C(=O)NCCc1c[nH]c2ccccc12	.	.	5	.	2	.
COc1ccc(-c2c(C#N)c(SCC(N)=O)nc3c2CCCC3)cc1	0	90	68*	18	-2	37*	RORg DNA counter=>40
Cc1cccc2cc(C#N)c(SCC#N)nc12	-2	100	63*	-2	2	53*	RORg DNA counter=>40
NC(=O)CSc1nnc(-c2ccncc2)n1-c1ccc(Cl)cc1	-2	98	-10	-15	2	.
CCc1cc2cc3c(cc2nc1SCC(=O)Nc1nnc(C)s1)OCCO3	-1	101	60*	9	2	41*	RORg DNA counter=>40
CCN(CC)c1ccc2cc(-c3nnc(-c4ccncc4)o3)c(=O)oc2c1	1	204	59*	.	-5	30*
SMILES	Granule exo inh	ABCB6 inh MLPCN	NR1D1 modulator	VLA-4 inh	PG9 Ab binder	Rev-erbA confirm	others
NC(=O)c1cc[n+](CC2=C(C(=O)O)N3C(=O)[C@@H](NC(=O)Cc4cccs4)[C@H]3SC2)cc1	.	.	-2	.	.	.
COc1ccc(C(=O)Nc2ccc(C(=O)Nc3cccnc3)cc2)cc1	-7	98	26*	7	1	24*
CN1C(=O)C[C@@](C#N)(C(=O)Nc2nc3ccc(F)cc3s2)[C@H]1c1ccccc1	.	.	-4	.	.	.
C=CCN1[C@@H](C)COc2cccc(F)c2S1(=O)=O	.	.	0	.	.	.
CC(C)c1cc(Br)ccc1OCCN1C(=O)NC(C)(C)C1=O	8	101	14*	2	-1	1
O=C(Nc1ccnc(=O)[nH]1)c1sc2ccccc2c1Cl	-2	101	37*	-5	3	23*
Cc1c(Cl)cc(C(C)C)c(O)c1CN1CCOCC1	-1	98	42*	.	1	43*	RORg DNA counter=>40
CCOC(=O)c1c(-c2cccs2)csc1NC(=O)c1ccncc1	3	98	29*	0	-3	28*
O=C(O)CCC(=O)N1CCN(c2nc(-c3ccccc3)c3cc(Br)ccc3n2)CC1	4	96	1	4	8	.
COc1ccc2c(Cl)c(-c3nnc(SCC(=O)c4ccccc4)n3C)sc2c1	-3	100	95*	2	1	117*	RORg DNA counter=i
Cc1oc2cc3oc(=O)c4c(c3cc2c1C)CCC4	2	100	49*	8	0	44*	RORg DNA counter=>40
C=CCCC1CN(Cc2ccc(OC)cc2)S(=O)(=O)c2c(F)cccc2O1 (configuration not stated)	.	.	4	.	0	.
COC(=O)C12C=C3CC(c4ccc(C)s4)=C3C(=O)N1Cc1[nH]c3ccccc3c1C2 (configuration not stated)	.	.	-5	.	.	.
CC(=O)OCCCN1CCC2(CCC(c3ccccc3)CC2)C1=O (configuration not stated)	.	.	0	.	.	.
COc1ccc(CN2C(=O)c3cccc4cccc(c34)C2=O)cc1	-3	95	23*	-15	0	15*
COc1ccc2c(c1)cc(C(=O)N[C@@H](Cc1ccccc1)C(=O)N[C@@H](C)C(=O)O)n2C	5	101	28*	5	-1	-6
CC(C)(C#N)Cc1cc(CC(C)(C)C#N)cc(C(C)(C)C)c1	-9	84	22*	49	0	43*	RORg DNA counter=>40
